In the library only some 19% were active in any assay of this set; here they are far more common.
TDP1 block – blocks human tyrosyl-DNA phosphodiesterase 1. 350,000 compounds, 0.28% hits. recombinant TDP1, AlphaScreen DNA substrate cleavage. Potency, µM (highest dose often 130 µM), without a hit: top-dose activity change, negative = inhibition, hits mostly inhibitors. Q9NUW8; note: nearly all actives have a fitted effect of over 40% in size
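Compounds were preincubated with Tdp1 (1 nM final) for 15 min at room temperature before substrate (15 nM final) started a 5 min reaction; beads (10 ug/ml final) were then added for 10 min before AlphaScreen detection.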
TDP1 cell noCPT – qHTS for Inhibitors of human tyrosyl-DNA phosphodiesterase 1 (TDP1): qHTS in cells in absence of CPT; Potency, µM (doses to about 46.2 µM), for inactives: top-dose activity change, negative = growth inhibition, usual class: inhibitors; 420,000 compounds, 15% hits; DT40 Tdp1-/- hTDP1 cells, no CPT, ATP luminescence, 48 h; note: nearly all actives have a fitted effect of over 55% in size
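Luminescent ATP content (CellTiter-Glo) served as the growth readout. Knockout chicken DT40 cells expressing human TDP1 were exposed to compounds without camptothecin for a minimum 48 hr at 37 °C.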
TDP1 cell CPT – DT40-hTDP1 cell growth loss with CPT; AID 686979; chicken DT40 Tdp1-/-;hTDP1 cells + 20 nM CPT, ATP luminescence, 48 h; Potency, µM (highest dose often 46.2 µM), for the others: at the highest dose activity change, negative = growth inhibition, actives largely listed as inhibitors; 420,000 compounds, 12% hits; note: nearly all actives have a fitted effect of over 55% in size
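Cell growth measured by CellTiter-Glo luminescence after a minimum 48 h, 37 C compound exposure with 20 nM CPT in Tdp1-knockout DT40 cells stably expressing hTDP1, seeded 400/well; qHTS titration format.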
RORg inh – ROR gamma (mouse) transcription inhibition. 310,000 compounds, 5.4% hits. Potency, µM (series often up to 53.6 µM), for the others: top-dose activity change, negative = inhibition, most hits filed as inhibitors. Drosophila S2 Gal4-RORgamma UAS-luciferase reporter, 20 h; note: nearly all actives have a fitted effect of over 60% in size
Target sequence (P51450 whole entry, looked up, the tested form may be a part): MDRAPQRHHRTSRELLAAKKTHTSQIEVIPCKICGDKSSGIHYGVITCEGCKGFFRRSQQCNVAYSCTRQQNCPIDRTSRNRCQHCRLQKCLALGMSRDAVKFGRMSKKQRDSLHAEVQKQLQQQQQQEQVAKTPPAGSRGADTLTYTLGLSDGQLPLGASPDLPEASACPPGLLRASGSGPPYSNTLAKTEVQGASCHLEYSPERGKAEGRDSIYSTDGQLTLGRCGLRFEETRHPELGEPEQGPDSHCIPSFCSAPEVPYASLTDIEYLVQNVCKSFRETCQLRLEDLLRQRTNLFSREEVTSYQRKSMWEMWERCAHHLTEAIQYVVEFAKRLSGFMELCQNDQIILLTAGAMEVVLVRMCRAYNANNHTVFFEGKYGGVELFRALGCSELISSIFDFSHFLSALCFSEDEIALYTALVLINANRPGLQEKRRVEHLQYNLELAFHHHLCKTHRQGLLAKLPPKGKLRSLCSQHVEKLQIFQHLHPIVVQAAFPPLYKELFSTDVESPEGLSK
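A Gal4/UAS one-hybrid system in insect cells: metallothionein-promoter Gal4–ROR gamma fusion plus Photinus luciferase reporter. Copper sulfate 700 uM final, 20 hr ambient incubation, luminescent detection after 10 min with reagent.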
VP16 counter – inhibits Gal4-VP16 luciferase reporter, ROR gamma counter-screen. Drosophila S2 Gal4-VP16 UAS-luciferase, luminescence, 20 h. 310,000 compounds, 3.5% hits. AID 2546. Potency, µM (titrated, usually from 53.6 µM), for inactives: at the highest dose activity, negative = inhibition, actives largely listed as inhibitors;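 note: Gal4-VP16 expression switched on by copper sulfate through the metallothionein promoter; nearly all actives have a fitted effect of over 50% in size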
* hit, by the source's call; ? = inconclusive; . = not tested or not shown; ! = not confirmed by another sample; [ ] = remark or other dose. Calls come from the whole dose curve; as a rule, active = well fitted curve in the direction sought with a large enough effect; inconclusive = small, poorly fitted or top-dose-only effect, or another doubt; inactive = no such curve, though single readings can be large; an effect the other way counts as inactive or inconclusive. % is set by controls: 0 for no effect and ±100 for the full control effect; potency is the fitted concentration of half-maximal effect.

SMILES | TDP1 block | TDP1 cell noCPT | TDP1 cell CPT | RORg inh | VP16 counter
COc1ccc(C(C)(O)c2nc(-c3csc4ccccc34)cs2)cc1 (stereo unspecified) | . | 4.61µM* | 2.91µM* | . | .
CC(C)Oc1cc(F)ccc1-c1cc(C(=O)Nc2cccc(C(F)(F)F)c2)[nH]n1 | . | ? | 16.4µM* | . | .
CCCCCCCCN1C(=O)[C@H](CC(=O)NCCCC)C[C@@]2(C(=O)OC)CC(C)(C)CC=C12 | . | 11.6µM* | 10.3µM* | . | .
CCn1c(-c2cc(Br)ccc2O)n[nH]c1=S | . | -20.8% | -8.7% | . | .
CN(C)c1ccnc(Nc2ccccc2)c1C#N | . | -7.6% | -8.8% | 4.4% | -5.6%
C=C[C@H]1[C@H](OC2OC(CO)C(O)C(O)C2O)OC=C(C(=O)OC)[C@H]1C[C@H]1CC(=O)C[C@H](CC(=O)CCc2ccc(O)cc2)O1 (stereo partly specified) | . | -7.1% | 9.5% | . | .
Cc1ccc2nc(COc3ccccc3NC(=O)COc3ccc(F)cc3)cc(=O)n2c1 | 2.7% | -13.5% | 0.1% | . | .
COc1cc([N+](=O)[O-])ccc1NC(=O)Nn1cnnc1 | 2.6% | 23.4% | 0.7% | -9.8% | 0.0%
O=C(NC1CCCC1)c1sc(=S)n2c1[nH]c(=O)c1ccccc12 | 5.9% | ? | 20.6µM* | -15.5% | -0.1%
CC1=C(C)/C(=N/OC(=O)c2cccc([N+](=O)[O-])c2)C=CC1=O | 5.0% | 20.6µM* | 20.6µM* | 3.55µM* | 3.55µM*
Cc1cc(Nc2cccc(Cl)c2)c2ccccc2n1 | . | 23.1µM* | 20.6µM* | 3.7% | 7.3%
CCOC(=O)c1cnc(SC2CC(=O)N(c3ccc(OC)c(OC)c3)C2=O)nc1N (stereo unspecified) | 5.3% | ? | 20.6µM* | ? | 3.0%[0.365 µM]
COc1cccc(CNC(=O)c2cc3cccc4c3n2CC(C)S4)c1OC (stereo unspecified) | 5.6% | ? | ? | . | .
O=C1c2ccccc2C(=O)c2cc(S(=O)(=O)Nc3cccc4cccnc34)ccc21 | 25.0% | . | . | 0.891µM* | -92.8%
O=[N+]([O-])c1cccc(-c2cn(-c3ccccc3)c(=S)[nH]2)c1 | -7.9% | -27.9% | -0.7% | 2µM* | 11.2µM*
COc1ccc(NC(C)=O)cc1S(=O)(=O)Nc1ccc(S(=O)(=O)N2CCCCC2)cc1 | -8.4% | -14.9% | -0.7% | . | .
Oc1ccc(-c2cnc(-c3ccc(O)cc3)nc2)cc1 | 2.0% | ? | 2.6% | 2.51µM* | ?
Cc1n(Cc2ccccc2)c2cc([N+](=O)[O-])ccc2[n+]1Cc1ccccc1 | . | 20.6µM* | ? | -18.8% | -1.1%
COc1ccc(CN2CCN(C(=O)c3cccs3)CC2)c(OC)c1OC | -2.0% | -25.1% | -23.9% | 0.1% | 1.2%
Cc1ccc(C(C[N+](=O)[O-])c2c(-c3ccccc3O)[nH][nH]c2=O)cc1 (stereo unspecified) | 1.8% | 2.91µM* | 3.26µM* | 5.01µM* | 11.2µM*
COc1ccc(OCC(=O)Nc2cc(-c3cccc(Cl)c3)nn2-c2ccccc2)cc1 | 2.7% | ? | ? | . | .
CCn1c(SCC(=O)c2ccccc2)nc2sc3c(c2c1=O)CCN(C)C3 | 8.3% | 20.6µM* | 23.1µM* | 12.0% | -17.7%
CN1CCN(c2ncnc3c2cnn3-c2ccc(Cl)cc2)CC1 | 3.7% | ? | ? | -11.5% | -35.5%
COC(=O)c1cc(OC)c(OC)c(OC)c1NC(=O)c1ccc(S(=O)(=O)N(C)C)cc1 | 5.5% | 1.8% | -3.7% | -7.8% | 0.7%
O=C(NCc1cccc(Cl)c1)NCc1cccc(Cl)c1 | 3.0% | -5.1% | -5.6% | 7.2% | 0.9%
SMILES | TDP1 block | TDP1 cell noCPT | TDP1 cell CPT | RORg inh | VP16 counter
O=C1NC(Cc2ccc(O)cc2)c2nc3ccc(Br)cc3c(=O)n2-c2ccc(Cl)cc21 (stereo unspecified) | 3.2% | . | . | . | .
Cc1cccc(-c2ocnc2C(=O)Nc2ccccc2C(=O)N2CCCC2)c1 | 4.4% | ? | ? | 10.3% | -9.9%
O=C1N/C(=C/c2cccn2-c2ccccc2)C(=O)N1Cc1ccccc1F | 0.0% | -28.0% | ? | 26.0% | -1.2%
Cc1cc(NC(=O)CSc2nc(CC(C)(C)C)nc3c2c(=O)n(C)c(=O)n3C)no1 | 4.3% | ? | ? | -28.5% | 2.5%
CCOc1cc2c(cc1O)C(=NO)CC1C2CCC2(C)C(O)CCC12 (stereo unspecified) | . | 0.0517µM* | 0.184µM* | . | .
O=[N+]([O-])c1ccc(S(=O)(=O)Nc2nc3ccccc3nc2Nc2ccccc2)cc1 | 1.6% | 2.91µM* | 3.26µM* | 8.91µM* | ?
CS(=O)(=O)c1ccccc1-c1nnc(NC(=O)c2ccc(S(=O)(=O)N3CCCC3)cc2)o1 | -7.9% | -3.1% | -11.1% | . | .
CCOC(=O)C1CCN(C(=O)c2ccc(NC(=O)C3CCCO3)cc2)CC1 (stereo unspecified) | 2.4% | -7.7% | -3.3% | -7.0% | -4.6%
COc1cccc(OC)c1OCCNC[C@@H]1COc2ccccc2O1 | 4.8% | 26.6µM* | 26.6µM* | 10.5% | -8.9%
Cn1c(C(=O)NCC2CCCO2)cc2oc3ccccc3c21 (stereo unspecified) | 6.6% | ? | ? | 1.8% | 12.2%
Cc1onc(-c2ccccc2)c1C(=O)N/N=C/c1ccc([N+](=O)[O-])s1 | 8.9% | 13µM* | 16.4µM* | 11.2µM* | 11.2µM*
O=S1(=O)c2cccc3cccc(c23)N1Cc1nnc(-c2ccccc2Br)o1 | -0.9% | 18.4µM* | 14.6µM* | ? | -14.7%
O=C(NC(=S)Nc1ccc(CN2CCOCC2)cc1)c1ccc([N+](=O)[O-])cc1 | 5.4% | -23.6% | ? | 14.1µM* | 10µM*
C[C@H]1CCC(=O)N([C@H](CSc2ccc(Br)cc2)Cc2ccccc2)CC1 | 2.1% | 29.1µM* | 18.4µM* | . | .
O=c1[nH]c(CN2CCN(Cc3ccccc3)CC2)nc2scc(-c3ccccc3)c12 | -3.1% | ? | ? | 1.0% | 0.2%
Cc1ccccc1C1C(C#N)=C2N=C(N)c3c(sc4c3CCCCC4)N2C2=C1C(=O)CCC2 (stereo unspecified) | 9.3% | ? | ? | 14.1µM* | ?
Oc1ccccc1C1=NC(c2ccccc2)NC(c2ccccc2)C1 (stereo unspecified) | . | 18.4µM* | ? | . | .
Cc1ccc2nc(SCC(=O)Nc3cc(C(C)(C)C)nn3-c3ccccc3)[nH]c2c1 | 4.4% | -1.4% | ? | ? | ?
CCc1nnc(NC(=O)CSc2nnc(CNC(=O)c3cc(OC)c(OC)c(OC)c3)o2)s1 | -2.3% | 22.6% | 4.6% | -15.7% | -15.8%
S=C(NNC(=S)Nc1ccccc1)Nc1ccccc1 | . | 3.26µM* | 3.66µM* | -15.9% | ?

High-throughput results from PubChem.
